# Bioassay records as filed in PubChem BioAssay.
# Sampled rows, rich in hits. Any-hit rate of the full collection: about 11%.
# HCV inh: qHTS Assay for Inhibitors of Hepatitis C Virus (HCV). Huh7.5.1 HCVcc-Cre infection, luciferase reporter, 44 h. Potency, µM (highest dose often 41.8 µM), without a hit: at the highest dose activity change, negative = inhibition, hits mostly inhibitors. 3.4% of 340,000 active. AID 651820, 2012; further: on the % scale 0 is the no-effect control and ±100 the full control effect
#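 Reporter virus HCVcc-Cre (~0.5 moi) infects cells exposed to compound; seeding density 1,000 cells/well with 4 h settling beforehand. Luminescence, 15 sec read, taken 44 h post-infection following a 15 min RT substrate incubation.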
# Pf growth 48h: Primary qHTS for delayed death inhibitors of the malarial parasite plastid, 48 hour incubation; P. falciparum luciferase growth in erythrocytes, 48 h; Potency, µM (top dose mostly 28.7 µM), inactives show at the highest dose activity change, negative = inhibition, usual class: inhibitors; 5.9% of 310,000 active; AID 504832, 2011; further: on the % scale 0 is the no-effect control and ±100 the full control effect
#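 Cell-based growth assay: transgenic P. falciparum expressing firefly luciferase, cultured in red cells within RPMI 1640 containing 0.5% w/v Albumax, 24 mM bicarbonate and gentamycin. A drop in luciferase activity indicates inhibition.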
# NS1 inh: qHTS Assay for Inhibitors of Influenza NS1 Protein Function. AID 2326, 2010. Potency, µM (doses to about 46.1 µM), inactives show top-dose activity, positive = more growth. 0.4% of 270,000 active; calls by dose curve; further: actives are rising curves; nearly all actives have a fitted effect of over 50% in size
#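 Compounds were scored for reversing the slow growth caused by influenza A NS1 in S. cerevisiae, measured by optical density at 600 nm. Assay medium contained 2% galactose at pH 6.0; NS1-free yeast of the same strain were the positive control.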
# Pf growth 96h: Primary qHTS for delayed death inhibitors of the malarial parasite plastid, 96 hour incubation; AID 504834, 2011; Potency, µM (top dose mostly 28.7 µM), inactives show at the highest dose activity change, negative = inhibition, most hits filed as inhibitors; P. falciparum luciferase reporter growth, 96 h; 6.9% of 320,000 active; further: on the % scale 0 is the no-effect control and ±100 the full control effect
#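 Compounds incubated with erythrocytes infected by luciferase-expressing P. falciparum (2% hematocrit, 0.05% parasitemia final) for 96 hours, 37 C in 5% CO2. Growth inhibition scored as decreased luciferase luminescence.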
# VACV Venus inh: qHTS for Stage-Specific Inhibitors of Vaccinia Orthopoxvirus: Venus Reporter Primary qHTS; Vaccinia virus Venus reporter expression, fluorescence; Potency, µM (top dose mostly 36.5 µM), inactives show top-dose activity change, negative = inhibition, usual class: inhibitors; 0.46% of 330,000 active; AID 720580, 2013; calls by dose curve; tested in A549 cells; further: on the % scale 0 is the no-effect control and ±100 the full control effect; nearly all actives have a fitted effect of over 30% in size
# VACV mCherry inh: qHTS for Stage-Specific Inhibitors of Vaccinia Orthopoxvirus: mCherry Reporter Primary qHTS; 0.63% of 310,000 active; Vaccinia virus mCherry reporter infection, fluorescence; AID 720579, 2013; Potency, µM (titrated, usually from 36.5 µM), for the others: top-dose activity change, negative = inhibition, usual class: inhibitors; calls by dose curve; tested in A549 cells; further: on the % scale 0 is the no-effect control and ±100 the full control effect; nearly all actives have a fitted effect of over 35% in size
# * = called active by the depositor; i = inactive; ? = inconclusive; · = not tested or not shown. Unless noted, the call rests on the fitted dose curve; in most records, active means well fitted inhibition curve with a large enough effect; inconclusive means small, poorly fitted or top-dose-only effect, or another doubt; inactive means no such curve, though single readings can be large or run the other way. Potency means the concentration at half of the fitted maximal effect.
SMILES,HCV inh,Pf growth 48h,NS1 inh,Pf growth 96h,VACV Venus inh,VACV mCherry inh
Cc1cc(C(=O)NC(=S)Nc2cccc(C(=O)O)c2C)ccc1[N+](=O)[O-],12%,13%,·,17%,-1%,-12%
COc1cc(CN2CCCCC2)ccc1OCc1ccccc1,4%,16%,14%,?,-11%,i
Cc1cccc(C)c1NC(=O)CN1CCN(C(=O)CNC(=O)Cc2cccc3ccccc23)CC1,·,·,·,·,-21%,i
COCC(C)NC(=O)c1cc2cc(OC)ccc2[nH]1 (stereo not given),-18%,4%,-2%,40%,-11%,-12%
Cc1ccc(C(=O)Nc2cc(C(C)C)c(O)c(C(C)C)c2)cc1,?,?,-27%,?,-25%,-25%
CCCCCCCCCCCCCCCCOP(=O)([O-])OCC[N+](C)(C)C,·,?,·,7.6µM*,?,?
Clc1cccc(OCCCn2ccnc2)c1,7%,-9%,-5%,?,·,·
Cc1cccc(C)c1NC(=O)CN(C)C(=O)c1ccccc1Cc1ccccc1,2%,?,·,?,-25%,-5%
Cc1c(NC(=O)c2cc(-c3ccc(Cl)c(Cl)c3)on2)c(=O)n(-c2ccccc2)n1C,-21%,10%,12%,37%,0%,-24%
O=C(CN(Cc1ccccc1Cl)C(=O)c1ccc(CN2CCOCC2)o1)NCc1ccccc1,7%,-14%,-7%,6.6µM*,-13%,-23%
O=C(CCNC(=O)c1ccccc1Cl)Nc1cc(S(=O)(=O)N2CCOCC2)ccc1N1CCCC1,?,-14%,4%,-4%,-1%,i
CSc1cccc(NC(=O)CN(c2ccccc2)S(=O)(=O)N(C)C)c1,-6%,3%,-6%,30%,1%,-5%
S=C(NCc1ccncc1)Nc1cc(Cl)cc(Cl)c1,18%,13µM*,-3%,35%,·,·
CN(C)c1ccc(C2CC(c3ccccc3)=Nc3nc(-c4ccccc4)cn32)cc1 (stereo not given),3%,8.3µM*,22%,5.2µM*,·,·
c1ccc(COc2cccc(CNCc3cccnc3)c2)cc1,-13%,?,4%,7%,-7%,-7%
COc1ccccc1NC(=O)CSc1nnc(-c2ccc(NC(C)=O)cc2)n1C,9%,-10%,7%,?,-7%,·
CCN(CC)CCCn1c(=S)[nH]c2cc(Cl)ccc2c1=O,7.1µM*,-4%,6%,23%,·,·
COc1cccc2cc(C(=O)OC3CCN(C)CC3)c(=O)oc12,5%,5%,4%,12µM*,0%,i
CCCCNC1C(CC)C(CCC)C(C#N)(C#N)C1(C#N)C#N (stereo not given),13µM*,12µM*,-87%,?,-26%,·
COc1ccc(-c2c3c(nc4sc(C(=O)Nc5cc(C)on5)c(N)c24)CCC3)cc1,?,4.1µM*,13%,14%,-5%,-15%
CCCOc1ccc(C(=O)CCNC(Cc2c[nH]c3ccccc23)C(=O)O)cc1 (stereo not given),12%,27%,1%,0%,·,·
COc1ccc2[nH]c(C)c(CCNc3ccc(C(F)(F)F)cc3[N+](=O)[O-])c2c1,-9%,?,?,15µM*,-14%,-15%
CC1SC(c2ccccc2Cl)NC1=O (stereo not given),-1%,·,5%,12µM*,-23%,·
O=c1[nH]c(=O)n([C@@H]2O[C@H](CO)[C@@H](O)[C@H]2O)cc1F,·,·,·,·,?,1.1µM*
COC(=O)c1ccc(S(=O)(=O)N(Cc2ccccc2)Cc2ccccc2)n1C,-17%,?,4%,?,·,·
SMILES,HCV inh,Pf growth 48h,NS1 inh,Pf growth 96h,VACV Venus inh,VACV mCherry inh
CCc1cc(=O)oc2c3c(cc(OCC(=O)NCc4cccnc4)c12)OC(C)(C)CC3,?,9.3µM*,-12%,?,-14%,-14%
CN1C2C=C3C(C#N)=C(N)C(C#N)(C#N)C(c4ccc(Br)cc4)C3C1CC2 (stereo not given),-13%,9.3µM*,23%,8.3µM*,·,·
CS(=O)(=O)NCCNc1ccc(C(F)(F)F)cc1[N+](=O)[O-],-1%,14%,4%,3%,·,·
Cc1cc(-c2sccc2Br)nc(-n2cccc2)n1,13µM*,29%,13%,31%,-4%,3%
Nc1cc(N2CCNCC2)c([N+](=O)[O-])cc1Cl,5%,-3%,-7%,32%,-7%,i
O=C(NCCC1CCCCN1S(=O)(=O)c1ccc(Cl)cc1)C(=O)NCCN1CCOCC1 (stereo not given),12%,?,·,-27%,·,·
O=c1cc(CN2CCN(c3cccc(Cl)c3)CC2)c2cc(O)c(-c3ccccc3)cc2o1,21%,2.1µM*,6%,?,-23%,·
Fc1ccc(CSc2nnc(-c3cnccn3)n2Cc2ccco2)cc1,-4%,-5%,-37%,·,·,·
CCOC(=O)[C@H]1[C@H]2COc3ccccc3[C@@H]2N2C(=O)c3cc(C)ccc3NC(=O)[C@@]12C,5%,?,·,13µM*,-6%,-6%
Cc1ccc(S(=O)(=O)N2CCN(C(=O)c3ccco3)CC2)c(C)c1,3%,-4%,-4%,10µM*,·,·
CC(OC(=O)c1c2c(nc3ccccc13)/C(=C\c1ccc3c(c1)OCO3)CCC2)C(=O)Nc1ccc(S(N)(=O)=O)cc1 (stereo not given),?,?,11µM*,?,134%,-17%
CC[n+]1c(/C=C/Nc2ccccc2)oc2ccc(OC)cc21,2%,?,-2%,15%,9%,-7%
COc1ccc2c(C)cc(SCC(=O)Nc3cc(C(N)=O)cc(C(N)=O)c3)nc2c1,4µM*,6%,5%,?,-25%,i
CCC(C)c1ccccc1N1CC(C(=O)NCCC2=CCCCC2)CC1=O (stereo not given),-21%,?,·,15µM*,-5%,-14%
O=[N+]([O-])c1cc2oc3c(c2c(C=NCc2ccncc2)c1O)CCCC3,?,10µM*,-31%,?,-2%,-25%
CN(CC(=O)Nc1ccccc1Br)C(=O)c1ccccc1OCc1ccc(Cl)cc1,?,·,·,·,-35%,0.1µM*
CC(=O)c1ccc(N2CCN(C(=O)CCS(=O)(=O)c3ccc4c(c3)CCN4C(C)=O)CC2)cc1,-21%,13µM*,-7%,?,-18%,0%
Cc1ccc(S(=O)(=O)/N=C2\C=C(Nc3cccc(C(=O)O)c3)C(=O)c3ccccc32)cc1,-7%,4.7µM*,-21%,-9%,5%,?
N#Cc1c(-n2cccc2)cccc1-n1cccc1,-1%,-6%,-16%,47%,·,·
Cc1ccc(NC(=O)c2ccc3c(c2)CCN3S(C)(=O)=O)cc1C,11µM*,59%,3%,0%,-26%,i
COc1cccc(C2OC(=O)c3ccccc3N2C(C)=O)c1OC(C)=O (stereo not given),-3%,-7%,5%,12µM*,-9%,-19%
